The panel holds about 79,000 compounds, 15% with a hit somewhere; the sample as a whole holds those more often. Values without a mark were called inactive. Active and inactive are the calls of the source. Rule as the data show it: active = growth inhibition above about 70%; inactive = the rest.
What was measured:
[1] = NCI Yeast Anticancer Drug Screen. Data for the rad50 strain (AID 155);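 also: 0% = growth of vehicle-only cultures of the same strain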; details: S. cerevisiae rad50 strain growth inhibition, hits give high values
Method in brief: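 DNA repair mutant yeast, compound exposure, growth read-out; inhibition is taken relative to vehicle.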

[2] = NCI Yeast Anticancer Drug Screen. Data for the mec2-1 strain (AID 157); details: S. cerevisiae mec2-1 strain, hits give high values
Method in brief: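 Using mec2-1 yeast: add compound, measure growth, express inhibition versus vehicle-treated cultures.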

[3] = NCI Yeast Anticancer Drug Screen. Data for the sgs1 mgt1 strain (AID 161);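 also: 0% = growth of cultures given vehicle only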; details: S. cerevisiae sgs1 mgt1 strain, hits give high values
Method in brief: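 Percent growth inhibition was derived by comparing compound-exposed mutant yeast with vehicle-exposed cultures. The strain carries alterations in DNA damage repair.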

[4] = NCI Yeast Anticancer Drug Screen. Data for the cln2 rad14 strain (AID 165);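 also: 0% = growth equal to vehicle treated cultures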; details: S. cerevisiae cln2 rad14 strain, hits give high values
Method in brief: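 Yeast strain cln2 rad14, bearing defects in cell cycle control and DNA repair, serves as the test system; values reflect growth inhibition compared with vehicle.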

[5] = NCI Yeast Anticancer Drug Screen. Data for the bub3 strain (AID 167); details: S. cerevisiae bub3 mutant strain, hits give high values
Method in brief: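 In this screen, a yeast mutant lacking normal mitotic checkpoint function is challenged with compound. Relative growth versus vehicle gives the inhibition value.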

[6] = NCI Yeast Anticancer Drug Screen. Data for the mlh1 rad18 strain (AID 175); details: S. cerevisiae mlh1 rad18 strain growth inhibition, hits give high values
Method in brief: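 Steps: expose repair-defective yeast to compound; measure growth; express inhibition against vehicle-treated controls.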

[7] = at 5.0 µM (retest, dose inferred, filed as 0.5)
[8] = at 50.0 µM (retest, dose inferred, filed as 5.0)

| Structure (SMILES) | growth inhibition [1, 7] | growth inhibition [1, 8] | growth inhibition ([1]; at 50.0 µM) | growth inhibition [2, 7] | growth inhibition [2, 8] | growth inhibition ([2]; at 50.0 µM) | growth inhibition [3, 7] | growth inhibition [3, 8] | growth inhibition ([3]; at 50.0 µM) | growth inhibition [4, 7] | growth inhibition [4, 8] | growth inhibition ([4]; at 50.0 µM) | growth inhibition [5, 7] | growth inhibition [5, 8] | growth inhibition ([5]; at 50.0 µM) | growth inhibition [6, 7] | growth inhibition [6, 8] | growth inhibition ([6]; at 50.0 µM) |
| --- | --- | --- | --- | --- | --- | --- | --- | --- | --- | --- | --- | --- | --- | --- | --- | --- | --- | --- |
| COc1ccc2c(ccc3oc([N+](=O)[O-])cc32)c1 | 93% (active) | 95% (active) | 85.9% (active) | 96% (active) | 97% (active) | 91% (active) | 93% (active) | 94% (active) | 79.8% (active) | 97% (active) | 96% (active) | 85.2% (active) | 87% (active) | 91% (active) | 68% |  |  |  |
| CC1(CO)C(O)CCC2(C)C1CCC1CC3CC12CCC3(O)CO (stereo not given) | 4% | 87% (active) | -3.35% | 65% | 99% (active) | -18.8% | 1% | 80% (active) | 19.1% | -13% | 68% | -0.7% | -27% | 77% (active) | -10% | 14% | 91% (active) | 3.7% |
| COC(C)(C)[CH]([Hg][Cl])n1ccccc1=O (stereo not given) | 99% (active) | 99% (active) | 99.3% (active) | 99% (active) | 100% (active) | 99.4% (active) | 99% (active) | 99% (active) | 99.3% (active) | 98% (active) | 99% (active) | 99.2% (active) | 99% (active) | 99% (active) | 99.1% (active) | 98% (active) | 98% (active) | 99.3% (active) |
| [Cl][Hg][c]1ccc2ccccc2c1 | 99% (active) | 98% (active) | 85.8% (active) | 100% (active) | 97% (active) | 89.5% (active) | 100% (active) | 98% (active) | 90.9% (active) | 100% (active) | 97% (active) | 89.3% (active) | 99% (active) | 97% (active) | 88.1% (active) | 100% (active) | 97% (active) |  |
| COC(=O)[C@]1(C)CCC[C@]2(C)[C@H]3CC4OO[C@@]3(CC[C@H]21)[C@H]1O[C@@]41C(C)C | 98% (active) | 99% (active) | 92.5% (active) | 99% (active) | 99% (active) | 93.4% (active) | 99% (active) | 100% (active) | 93.7% (active) | 92% (active) | 99% (active) | 92.2% (active) | 98% (active) | 99% (active) | 91.8% (active) | 98% (active) | 99% (active) | 92.3% (active) |
| CC(C)c1oc(=O)cc2c1C(O)C1OC(=O)C3(C)C(O)C4OC4C2(C)C13 (stereo not given) | 8% | 65% | 31.9% | 10% | 81% (active) | -10.8% | 10% | 72% (active) | 25.1% | 19% | 71% (active) | 15.9% | 2% | 76% (active) | 17.4% | 11% | 86% (active) | 18.4% |
| O=C(Cc1c2ccccc2cc2c1ccc1ccccc12)N(CCCl)CCCl | 61% | 94% (active) | 98.8% (active) | 15% | 97% (active) | 99.3% (active) | 80% (active) | 98% (active) | 99.2% (active) | 5% | 95% (active) | 94.3% (active) | 17% | 97% (active) | 98.3% (active) | 42% | 96% (active) | 99% (active) |
| Cc1cc([N+](=O)[O-])c2ccccc2[n+]1[O-] | 99% (active) | 99% (active) | 99.1% (active) | 100% (active) | 100% (active) | 99.5% (active) | 99% (active) | 99% (active) | 48.6% | 100% (active) | 100% (active) | 58.4% | 99% (active) | 99% (active) | 99.2% (active) | 100% (active) | 100% (active) | 49.8% |
| COc1ccc(NN=O)nc1 | 21% | 16% | 31.9% | 8% | 17% | -2.2% | 18% | 23% | -20.9% | 7% | 24% | -18.6% | 20% | 22% | -22.4% | 20% | 29% | 3.95% |
| C[N+](C)(C)CC1CCCc2ccccc2C1=O (stereo not given) | 22% | 90% (active) | 88% (active) | 20% | 97% (active) | 85.9% (active) | 17% | 88% (active) | 91.3% (active) | 6% | 43% | 81% (active) | 32% | 99% (active) | 88.1% (active) | 30% | 98% (active) | 90.5% (active) |
| CCOP(=O)(OCC)C(O)c1ccccc1Cl (stereo not given) | 7% | 4% | 38.4% | 7% | 4% | -4.1% | 3% | 17% | 9.15% | -5% | 1% | 35.5% | -5% | -6% | 17.2% | 7% | 22% | 2.9% |
| C[C@@H]1C[C@H]2CC[C@H](O2)[C@H](C)C(=O)O[C@@H](C)C[C@@H]2CC[C@@H](O2)[C@@H](C)C(=O)O[C@H](C)C[C@H]2CC[C@H](O2)[C@H](C)C(=O)O[C@@H](C)C[C@@H]2CC[C@@H](O2)[C@@H](C)C(=O)O1 | 64% | 94% (active) | 84.3% (active) | 78% (active) | 97% (active) | 88% (active) | 88% (active) | 95% (active) | 87.8% (active) | 55% | 83% (active) | 81.6% (active) | 62% | 89% (active) | 84.3% (active) | 76% (active) | 96% (active) | 82.3% (active) |
| O=S(O)O.O=S(O)O.[Co].[NH2-].[NH2-].[NH2-].[NH2-] | 7% | 21% | -5.55% | -1% | 7% | 29.4% | 20% | 22% | 2.5% | 33% | 16% | 47.9% | 12% | 5% | -5.25% | 3% | 26% | 16% |
| COc1c[c]([Hg][O]C(C)=O)c(OC)c(NC(=O)CC(C)=O)[c]1[Hg][O]C(C)=O | 97% (active) | 95% (active) | 89.7% (active) | 99% (active) | 96% (active) | 92.5% (active) | 100% (active) | 93% (active) | 92.5% (active) | 43% | 96% (active) | 90% (active) | 99% (active) | 96% (active) | 90.8% (active) | 95% (active) | 95% (active) | 88.6% (active) |
| Nc1nc(N)c(-c2ccc(Cl)c(Cl)c2)c(COc2cccc(CNS(=O)(=O)c3ccc(S(=O)(=O)F)cc3)c2)n1 | 3% | 57% | 51.1% | -3% | 86% (active) | 49.5% | -2% | 65% | 58% | -4% | 40% | 54.8% | -3% | 68% | 48.8% |  |  |  |
| O=[N+]([O-])c1ccc([N+](=O)[O-])c2nsnc12 | 98% (active) | 97% (active) | 99.5% (active) | 90% (active) | 98% (active) | 99.5% (active) | 48% | 99% (active) | 99.3% (active) | 77% (active) | 98% (active) | 99.3% (active) | 98% (active) | 98% (active) | 99.2% (active) | 79% (active) | 97% (active) | 99% (active) |
| CC(C)[CH2][Sn](=[O])[c]1ccccc1 | 8% | 18% | 99.3% (active) | 5% | 11% | 99.6% (active) | 5% | 14% | 99.5% (active) | 2% | 10% | 94.8% (active) | 8% | 10% | 99.5% (active) | 5% | 22% | 99.2% (active) |
| O=C(O)c1ccc([Se][Se]c2ccc(C(=O)O)cc2)cc1 | 63% | 97% (active) | 89.9% (active) | 39% | 98% (active) | 92.8% (active) | 58% | 99% (active) | 93.3% (active) | 33% | 94% (active) | 91.5% (active) | 41% | 99% (active) | 91.2% (active) | 67% | 97% (active) | 91.1% (active) |
| O=C(N/N=C/c1cc(Br)cc(Br)c1[O-])c1ccccc1O.O=C(N/N=C/c1cc(Br)cc(Br)c1[O-])c1ccccc1O.[Zn+2] | 96% (active) | 98% (active) | 52.5% | 96% (active) | 96% (active) | 90.7% (active) | 97% (active) | 98% (active) | 85.5% (active) | 94% (active) | 96% (active) | 64.5% | 95% (active) | 96% (active) | 88.1% (active) |  |  |  |
| CCOP(=S)(OCC)SSSP(=S)(OCC)OCC | 6% | 71% (active) | 1.6% | 5% | 62% | 57.8% | 7% | 78% (active) | 15.7% | 5% | 20% | 65.8% | 2% | 84% (active) | 70% (active) | 4% | 49% | 33.9% |

Reference: PubChem BioAssay (NCI)
